Screening data: PubChem BioAssay, Broad Institute
aSyn UTR act: Activators working through SNCA 5'UTR binding (MLPCN); alpha-synuclein 5'UTR reporter, activators screen; activity score, % (tested at 7.5 µM), hits read low; AID 1814; hit rate 7.1% among 300,000; in the data active = activity score below about -60%
Each line names hits and unclear results; the compound was inactive in the other large screens. The list is a sample of the results.

O=C(Nc1ccc2c(c1)OCO2)c1ccc2nc[nH]c2c1	aSyn UTR act -112.4
CCCOc1ccccc1/C=C(\C#N)C(=O)Nc1cccnc1	aSyn UTR act -85
O=C(Nc1nnc(-c2ccc3c(c2)OCCO3)o1)C1CCCCC1	aSyn UTR act -88.3
CSc1ccccc1OCc1cc(C(=O)N2CCCC2c2nonc2C)no1 (configuration not stated)	aSyn UTR act -144
Cc1ccc2c(c1)COc1c3ccc(C(=O)NCC4CC4)cc3nn1-2	aSyn UTR act -176.9
CN(C)c1cccc(C(=O)NCC(c2ccco2)N(C)C)c1 (configuration not stated)	aSyn UTR act -75
COC(=O)c1ccc2[nH]c3c(c2c1)CC(C)CC3 (configuration not stated)	aSyn UTR act -96
COc1ccc(/C=C2/C(=O)N(c3ccccc3)N=C2C)cc1	none
Cc1cc(C(=O)CSc2ncccn2)c(C)n1Cc1ccco1	aSyn UTR act -69
COc1ccccc1NC(=O)N1CCC(c2nc3cc(C)c(C)cc3[nH]2)CC1	none
CCOc1ccc(N2Cc3ccccc3C2)cc1	aSyn UTR act -120
CCCCN(CCCC)S(=O)(=O)c1ccc(C(=O)Nc2nnc(COC)o2)cc1	none
O=C(c1ccccc1)c1cc2cc(Cl)ccc2[nH]1	aSyn UTR act -169
CC(C)(C)c1ccc(OCC(=O)O/N=C(\N)c2ccncc2)cc1	aSyn UTR act -77
COc1ccccc1Nc1ccc([N+](=O)[O-])cn1	aSyn UTR act -74
O=C(c1cc(COc2ccc(F)cc2Cl)on1)N1CCCCCC1	aSyn UTR act -116
CN(C)c1cccc(C(=O)NNC(=S)NC2CCCC2)c1	aSyn UTR act -64
COc1cc(CNc2ccc3[nH]c(=O)[nH]c3c2)ccc1OCc1ccc(C)cc1	aSyn UTR act -118
CN(/N=C/c1cccnc1)c1cnc2ccccc2n1	aSyn UTR act -139
C/C(=N\N=C\c1ccc(N(C)C)cc1)c1cccc([N+](=O)[O-])c1	aSyn UTR act -68.2
COc1cc(/C=N/Nc2nc3ccccc3[nH]2)cc(OC)c1O	aSyn UTR act -100.3
C/C(=N/NC(=O)c1ccoc1C)c1ccc(NC(=O)C2CCCC2)cc1	aSyn UTR act -121
N/C(=N\OC(=O)Cc1ccccc1)c1ccc(Br)cc1	aSyn UTR act -79.9
COc1ccc(O)c(/C=N/N2CCCCC2)c1	aSyn UTR act -150
CCS(=O)(=O)N1CCCC(c2nc(-c3cccc(OC)c3)no2)C1 (configuration not stated)	aSyn UTR act -102
C=CS(=O)(=O)c1ccc(Oc2ccc(S(=O)(=O)C=C)cc2)cc1	aSyn UTR act -108.2
Cc1cc(NCCCN)nc(-c2ccccc2O)n1	aSyn UTR act -69.4
O=C(Nc1nc(-c2cccc(Br)c2)cs1)Oc1ccccc1	aSyn UTR act -101
COC(=O)c1ccc(-c2nc3ccc(C)cc3o2)cc1	aSyn UTR act -77
Cc1ccc2oc(Nc3nc(C)c(C)c(C)n3)nc2c1	aSyn UTR act -99.4
CCOC(=O)c1cc2c(C)n(-c3ccc(C)cc3)c(C)c2ccc1=O	aSyn UTR act -64
Cc1cccc(-c2nc(C#N)c(N3CCCCC3)o2)c1	aSyn UTR act -187
Cn1c(O)c(/C=N/NC(=O)c2cc3ccccc3cc2O)c2ccccc21	aSyn UTR act -84
COc1ccc2cc(CN(CC3CCCO3)C(=O)Nc3ccccc3OC)c(=O)[nH]c2c1 (configuration not stated)	none
O=C(Nc1ccc2c(c1)CCCN2C(=O)c1ccco1)c1cc([N+](=O)[O-])ccc1Cl	aSyn UTR act -94
O=[N+]([O-])/C=C\c1ccc(N2CCCC2)c(F)c1	aSyn UTR act -142
CC(=O)c1ccc(S(=O)(=O)N(Cc2cc3cc4c(cc3[nH]c2=O)OCCO4)CC2CCCO2)cc1 (configuration not stated)	aSyn UTR act -180
O=C1C(Nc2ccc(O)cc2)=C/C(=N/S(=O)(=O)c2cccs2)c2ccccc21	none
Cc1ccc(CSc2nc3ccncc3[nH]2)cc1	none
Cc1nc(N2CCN(C(=O)c3ccco3)CC2)c2oc3ccccc3c2n1	aSyn UTR act -89
CC(=O)c1ccc(NC(=O)[C@@H]2CCCN2C(=O)OC(C)(C)C)cc1	aSyn UTR act -94
O=C(Nc1cccc(Cl)c1)OCc1cncs1	aSyn UTR act -80
Cc1ccc(SCC(=O)Nc2ccc(N3CCN(C)CC3)c(F)c2)cc1	aSyn UTR act -82
O=C(Nc1ccc(NC(=O)C2CCCCC2)nc1)c1ccccn1	aSyn UTR act -108
Fc1ccc(-c2nnsc2Sc2ccccn2)cc1	aSyn UTR act -84
COc1ccc(/C(N)=N/OC(=O)CSc2ccccc2)cc1OC	aSyn UTR act -124.6
S=C(NCc1ccccn1)Nc1ccc(Cl)cc1Cl	aSyn UTR act -130
COc1ccc(-c2csc(NC(=S)NC(=O)/C=C/c3ccco3)n2)cc1Br	none
Clc1ccc2oc(-c3cccnc3)nc2c1	aSyn UTR act -119
c1ccc2sc(NCC3CCCO3)nc2c1 (configuration not stated)	aSyn UTR act -151
Clc1c(-c2ccccc2)nc2ccccn12	aSyn UTR act -151.6
CC1CCc2nc(NC(=O)c3ccco3)sc2C1 (configuration not stated)	none
CC(C)C(O)C1CCN(Cc2nc(-c3cccs3)no2)CC1 (configuration not stated)	aSyn UTR act -107.7
O=c1c2ccccc2oc2ccc(-c3ccc4[nH]ccc4c3)cc12	aSyn UTR act -154.1
Cc1nc(NC(=O)c2ccccc2)sc1Cc1ccc2c(c1)OCO2	aSyn UTR act -69
Cc1cc(OCc2cc(C(=O)N(C)C3CCOC3)no2)cc(C)c1Cl (configuration not stated)	aSyn UTR act -107
O=C(Nc1cccc2ccccc12)N1N=CCC1c1ccccc1 (configuration not stated)	aSyn UTR act -89.3
O=c1nc2sc3ccccc3n2c(=O)n1-c1cccc(Cl)c1	aSyn UTR act -168.6
CCN(CC)CCCNc1nc2cc(OC)c(OC)cc2c2nc(-c3ccccc3)nn12	aSyn UTR act -76.4
O=C(NCCc1ccccc1)c1ccccc1C(=O)NCCc1ccccc1	aSyn UTR act -113
Cc1ccc(C(=O)N/N=C\c2sccc2C)cn1	aSyn UTR act -75
O=C(CSc1nnc(C2CCCCC2)o1)Nc1ccccc1Cl	aSyn UTR act -138
CS(=O)(=O)n1nc(-c2ccc(Cl)cc2)nc1SCc1ccccc1	aSyn UTR act -111.7
Cc1ccc(Nc2nc(N)nc(CSc3ncccn3)n2)cc1	aSyn UTR act -132.2
Cc1nnc(Oc2ccccc2F)c2ccccc12	aSyn UTR act -94
CCn1c(SCc2ccc(OC)cc2)nnc1-c1ccncc1	aSyn UTR act -106.3
Cc1nc(C)c(-c2ccc(SCc3ccccc3C)nn2)s1	aSyn UTR act -97
Cn1cnc2cc(NCc3ccccc3Cl)ccc21	aSyn UTR act -92
CN(C)c1ccc(/C=N/NC(=O)c2ccc3c(c2)OCO3)cc1	aSyn UTR act -104
CC(Oc1ccc(Cl)cc1Cl)c1nc(-c2ccc(NC(=O)c3ccco3)cc2)no1 (configuration not stated)	aSyn UTR act -147.2
CSc1nsc(N/N=C/c2ccc3c(c2)OCO3)c1C#N	aSyn UTR act -231
Cc1ccc(OCc2cc(C(=O)N3CCN(c4ccccc4)CC3)no2)cc1C	aSyn UTR act -155
COCc1ccc(C(=O)N(C)CC2CCCN(CCc3ccc(OC)cc3)C2)o1 (configuration not stated)	aSyn UTR act -123
Cc1cccnc1NC(=S)Nc1ccc(F)cc1F	aSyn UTR act -74
O=C(Nc1nnc(-c2ccccc2)o1)C1CCCCC1	aSyn UTR act -62.7
COc1ccccc1-c1cc2ccccc2[nH]1	aSyn UTR act -207.0
Cc1ccc2nc(-c3ccc(N4C(=O)CC(N5CCN(CCO)CC5)C4=O)cc3)sc2c1 (configuration not stated)	aSyn UTR act -87
CN(C)c1ccc(/C=C/C(=O)c2cc(Cl)ccc2O)cc1	aSyn UTR act -95.8
Cc1cccc(Nc2nc(N)nc(CSc3nccn3C)n2)c1	aSyn UTR act -99
O=C(Nc1ccc2c(c1)OCCO2)c1cc(F)c(F)cc1Cl	aSyn UTR act -195
COc1ccc(N/N=C(/N=Nc2nc(C)cc(=O)[nH]2)c2ccccc2)cc1	none
COc1ccc(-n2c(/C=C3\C(=O)N(C)c4ccccc43)nc3ccccc3c2=O)cc1	aSyn UTR act -107
